Compounds with a hit are over-represented: about 6.7% of the library has one in this group of screens.
SW480 rereplic: inducers of DNA re-replication in SW480 colon cancer cells; SW480 DNA re-replication, Hoechst DNA content imaging, 48 h; AID 624297; Potency, µM (highest dose often 46.1 µM), hits mostly activators; 1.8% of 340,000 active; note: nearly all actives have a fitted effect of over 55% in size
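Hoechst fluorescence of nuclei (405 nm excitation, 500-530 nm emission) measured by plate-scanning imager after 48 hr compound exposure at 37 C; re-replication scored as increased number of nuclei with elevated intensity.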
KB-3-1 cytotox: kills parental KB-3-1 adenocarcinoma cells; Potency, µM (top dose mostly 46.1 µM), most hits filed as cytotoxic; 1.4% of 400,000 active; KB-3-1 viability, CellTiter-Glo ATP luminescence, 72 h; AID 1347075; note: nearly all actives have a fitted effect of over 60% in size
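Cytotoxicity measured as CellTiter-Glo luminescence after 72 h at 37 C. Compound titrations were pinned onto drug-naive KB-3-1 parental adenocarcinoma cells grown in DMEM with 10% FBS, and normalized data fitted to concentration-response curves.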
KB-V1 MDR tox: kills drug-selected multidrug resistant KB-V1 cells | 3.4% of 400,000 active | Potency, µM (titrated, usually from 46.1 µM), usual class: cytotoxic | AID 1347076 | KB-V1 MDR cells viability, CellTiter-Glo, 72 h; note: nearly all actives have a fitted effect of over 60% in size
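Potencies derive from concentration-effect curves fitted to normalized luminescence (CellTiter-Glo) of KB-V1 cells treated for 72 h at 37 degrees C in phenol-red-free DMEM containing 10% FBS.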
MCF10A rerep: DNA re-replication induction in MCF 10a cells | MCF 10A DNA re-replication, Hoechst nuclear intensity, 48 h | Potency, µM (top dose mostly 46.1 µM), most hits filed as activators | 2.9% of 350,000 active | AID 624296; note: nearly all actives have a fitted effect of over 50% in size
PINK1 modulator: PINK1 expression modulation. PINK1 immunofluorescence, high-content cytometry, 24 h. Potency, µM (series often up to 76.6 µM), usual class: activators. 0.2% of 410,000 active; active = well fitted activation curve with a large enough effect; inconclusive = small, poorly fitted or top-dose-only effect; cell line not stated here; note: nearly all actives have a fitted effect of over 65% in size
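Decision-based qHTS: stable cells, 24 h exposure to five compound concentrations, CCCP as control. Fixed cells stained for PINK1 plus nuclear, mitochondrial and cell markers, cytometer read.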
Numbers stand for hits; i = inactive; ? = inconclusive; nt = no result given. Unless noted, calls come from the whole dose curve; as a rule, active = well fitted curve in the direction sought with a large enough effect; inconclusive = small, poorly fitted or top-dose-only effect, or another doubt; inactive = no such curve, though single readings can be large; an effect the other way counts as inactive or inconclusive.

SMILES	SW480 rereplic	KB-3-1 cytotox	KB-V1 MDR tox	MCF10A rerep	PINK1 modulator
CCc1nn2cc(C(=O)c3cc(C)ccc3O)cnc2c1-c1ccc(F)cc1	i	i	?	18µM	i
CN(C)c1ccc(/C=N/NC(=O)c2cc(-c3ccc4c(c3)OCO4)n[nH]2)cc1	?	?	?	5.8µM	i
CCNc1nc(C#N)nc(N2CCOCC2)n1	nt	i	i	nt	i
CC(=O)NCCNc1nc(-c2ccccc2C(F)(F)F)nc2ccccc12	nt	nt	nt	nt	i
O=C(CCCn1c(=O)c2cccn2c2ccc(F)cc21)NCc1ccc(Cl)cc1	nt	nt	nt	nt	i
COc1ccccc1NC(=O)CC(c1ccc(OC(C)C)cc1)c1ccccc1OC (stereo not drawn)	?	i	4.61µM	?	i
COc1ccccc1-c1cnc(C(O)c2ccc(C(C)(C)C)cc2)[nH]1 (stereo not drawn)	nt	?	21µM	nt	i
Cc1cccc(CSc2cccc3cccnc23)c1	6.51µM	?	?	?	i
COc1ccccc1C1C=C(c2ccc(C)cc2)Nc2nnnn21 (stereo not drawn)	i	i	i	i	i
Cn1c(=O)c2c(nc(Br)n2CCc2ccccc2)n(C)c1=O	i	i	16µM	i	i
C=CC[C@@H](Cc1ccc(F)cc1)C(=O)OC[C@@H]1CCCN1C(=O)[C@H](CC=C)CC(=O)N(CCO)Cc1ccccc1	i	?	20.6µM	i	i
Cc1ccc(C#N)c(SCc2cc3c(cc2Cl)OCO3)n1	i	i	i	i	i
Cc1ccc2cccc(N=Cc3c(C)[nH]n(-c4ccccc4)c3=O)c2n1	7.3µM	i	13µM	i	i
COc1ccccc1C(CCNCc1ccccc1)c1ccc(OC(C)C)cc1 (stereo not drawn)	?	?	i	18.4µM	i
COc1ccc(CCNC(=O)CSc2nc3ccccc3nc2Cc2ccc(Cl)cc2)cc1OC	nt	i	i	nt	i
COCCn1c(C)cc(C(=O)COC(=O)c2[nH]c(C)c(C(C)=O)c2C)c1C	i	?	4.1µM	i	i
O=C(c1ccncc1)N1CCN(c2ccc(F)cc2)CC1	i	i	i	i	i
Cc1ccc(CNS(=O)(=O)c2ccc(Cl)s2)cc1	nt	i	i	nt	i
Nc1ccc(Oc2ccc3nc(-c4ccccc4)c(-c4ccccc4)nc3c2)cc1	i	?	?	i	i
O=C(NNC(=O)c1cccc2ccccc12)c1ccc(-c2ccccc2)cc1	i	?	?	?	?
Cc1ccc(S(=O)(=O)NCCC(=O)NC2CCCCCC2)cc1	i	i	i	i	i
CC(C)CC(=O)Nc1c2c(nn1-c1cccc(Cl)c1)CS(=O)C2 (stereo not drawn)	i	i	?	i	i
COc1ccc(S(=O)(=O)N2c3cc(C)ccc3OCC2C(C)(C)C)cc1 (stereo not drawn)	5.8µM	5.8µM	5.17µM	2.59µM	i
COc1ccc(C(=O)OC(C)C(=O)NC2CCCc3ccccc32)cc1OC (stereo not drawn)	i	i	i	i	i
C/C(=N\NC(N)=S)c1ccc(Cl)s1	?	16.4µM	6.51µM	?	i
SMILES	SW480 rereplic	KB-3-1 cytotox	KB-V1 MDR tox	MCF10A rerep	PINK1 modulator
Cc1ccc(S(=O)(=O)N(C)c2ccc(C(=O)NCC(c3ccco3)N(C)C)cc2)cc1 (stereo not drawn)	i	i	i	9.2µM	i
O=C(NCc1ccc(F)cc1)c1ccc(CSc2nc3ccncc3n2Cc2ccc(F)cc2)cc1	nt	i	i	nt	i
COc1cc(OC)cc(C(=O)c2c(C)c(C#N)c3ccccn23)c1	10µM	5.2µM	?	?	i
COc1cccc(C2CC(=O)Nc3cc4c(cc32)CCC4)c1 (stereo not drawn)	8.2µM	7.31µM	5.8µM	5.17µM	i
CCN(C(=O)CCNC(=O)Cn1cnc2ccccc2c1=O)c1cc(OC)ccc1OC	nt	i	i	nt	i
CC(=O)Oc1ccc2c(c1)CCC1C2CCC2(C)C(OC(C)=O)CCC12 (stereo not drawn)	i	?	10µM	?	i
Cc1nc2c(cnn2-c2ccccc2Cl)c(=O)n1-c1ccc(N2CCC(C)CC2)cc1	i	16.4µM	6.51µM	i	i
Cn1c(=O)[nH]c(=O)c2c1nc(NCc1ccccc1)n2CCCc1ccccc1	i	i	12µM	i	i
N#CC1(NC(=O)CSc2nnc(Nc3ccccc3F)s2)CCCC1	i	i	?	i	i
